Values without a mark were called inactive. Calls of active or inactive are those of the source.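 How the source made its calls: active means z-score of at least 1.8 in each of two replicates, scored against plate mean and spread of sample wells; inactive means the rest.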
Experiment: viability rescue of complex I mutant cybrids, primary screen, cell-based, galactose medium, ATP luminescence (AID 1645843);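 further: positive z means more ATP and so rescue of galactose-driven cybrid death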
Conditions: complex I mutant cybrid cells, 72 h, active compounds read high
With `CC(=O)N1CCCN(c2nccc(-c3cnn(-c4ccccc4F)c3)n2)CC1` the z-score was -0.71. With `CN1CCN(C(=O)c2ccc3c(c2)CCO3)CC1=O` the z-score was 0.07. Molecule `O=C1NCCN(C(=O)c2ccc(Cl)cc2)C1Cc1ccccc1` (stereo not given) has a z-score of 0.59. For `Cc1cccc2ncn(C3CC(C)(C)NC(C)(C)C3)c(=O)c12`, the z-score was -0.515. `Clc1ccc(C(Cn2ccnc2)OCc2csc3c(Cl)cccc23)c(Cl)c1` (stereo not given) gave a z-score of 0.155. Molecule `O=C1NCCN(C(=O)c2ccc(F)c(F)c2)C1Cc1ccccc1` (stereo not given) has a z-score of -0.495. `CCC(CC)(CCC#N)CNC1COC2(CCCC2)C1` (stereo not given) showed a z-score of -0.555. Molecule `CCCC(NC(=O)c1ccc[n+]([O-])c1)c1ccccc1` (stereo not given) has a z-score of -0.43. For `COc1ccc(F)cc1-c1ccc2ccccc2n1`, the z-score was -0.15. `Cc1cc(C)c(CNC(C)CCC(C)C)c(C)c1CO` (stereo not given) gave a z-score of 0.435. `COc1ccc(F)c(-c2cnc(C)[nH]2)c1` gave a z-score of -0.545. With `C=C1C(C)(C)[C@H]2CC[C@]1(C(=O)N1CCC(n3cc(CC(C)C)nn3)CC1)C2` the z-score was -0.52. For `Cc1nsc(NC(=O)NC(C)c2ccc(Cl)cc2)n1` (stereo not given), the z-score was -0.26. For `CCC1(CO)CCCN(c2ncc(C(F)(F)F)cc2Cl)C1` (stereo not given), the z-score was 2.98 (active). For `CCCc1cc(C(=O)N2CCCC(Cn3cc(CC(C)C)nn3)C2)n[nH]1` (stereo not given), the z-score was 1.21. For `CCOC(=O)c1ccc(N2CCC(c3ccccc3F)C2)nc1` (stereo not given), the z-score was -0.015. `O=C1NCCN(C(=O)c2ccccc2)C1Cc1ccccc1` (stereo not given) showed a z-score of -0.54. With `CCn1cc(-c2cc(C(=O)N3CCCCCC3)c3ccc(C)c(C)c3n2)cn1` the z-score was 1.92 (active). With `CCCCn1cc(-c2cc(C(=O)N3CCCC3C)c3cccc(C)c3n2)cn1` (stereo not given) the z-score was 1.28. `CC(C)c1ncc(C(=O)N2CCC(n3cc(-c4ccccn4)nn3)CC2)cn1` showed a z-score of 0.26. In the case of `COc1ccccc1C(=O)N1CCN(C(=O)c2nc3ccccc3c(=O)[nH]2)CC1`, the z-score is reported as 0.365. Molecule `Cc1nn(C)c(C)c1-c1ccnc(NCC(C)Oc2cccnc2)n1` (stereo not given) has a z-score of 1.26. `Cc1nn(C)cc1-c1ccnc(NC(CC(C)(C)C)c2cccnc2)n1` (stereo not given) gave a z-score of 1.75. With `CCCC(C)c1nc2c(cnn2C(C)C(C)C)[nH]1` (stereo not given) the z-score was -1.01. For `CC(C)c1nc(Cn2cnc3sc4c(c3c2=O)CCCC4)cs1`, the z-score was 1.35. Work on `Cc1cc(N2CCCN(C(=O)Nc3nncs3)CC2)ccn1` yielded a z-score of -0.265. Molecule `CCCCc1cn(C2CCN(C(=O)C3CCCO3)CC2)nn1` (stereo not given) has a z-score of -0.535. `Cc1nsc(NC(=O)NCc2cc(Cl)ccc2Cl)n1` showed a z-score of -1.1. In the case of `COc1ccc(CNCC2COCCO2)cc1OC` (stereo not given), the z-score is reported as 3.29 (active). With `COCc1cn(CC2CCN(C(=O)CC3CCCCCC3)CC2)nn1` the z-score was -0.465. In the case of `O=C(O)C1(Oc2cccc(-c3cccc4ncccc34)c2)CCCC1`, the z-score is reported as -0.5. In the case of `O=C(C1CCCCCC1)N1CCC(n2cc(-c3ccsc3)nn2)CC1`, the z-score is reported as -0.215. In the case of `CC1CCCN1C(=O)c1cc(-c2cnn(C(C)C)c2)nc2cc(F)ccc12` (stereo not given), the z-score is reported as -0.72. With `CC(=O)c1c(C)nn(CC(=O)Nc2ccnn2C2CCCCC2)c1C` the z-score was 0.2. In the case of `CCC(CC)CN1CCC(NS(C)(=O)=O)CC1`, the z-score is reported as -0.53. `O=C1CCCc2occ(C(=O)N3CCc4[nH]nc(C5CCC5)c4C3)c21` showed a z-score of 0.15. For `Cc1cccc2c(C(=O)N3CCC(C)(C)C3)cc(-c3cnc(C4CC4)nc3)nc12`, the z-score was 2.3 (active). `COc1ccc(-c2noc(C3CC(C(C)C)=NO3)n2)c(OC)c1` (stereo not given) showed a z-score of -0.525. `CCCCc1cn(C2CCN(C(=O)C3CC3(CC)CC)CC2)nn1` (stereo not given) gave a z-score of 0.39. `COC(C)(C)CCCC(C)CCN1CCC(n2cc(C(C)(C)N)nn2)CC1` (stereo not given) gave a z-score of -0.52.

Source: PubChem BioAssay
